Drawing on PubChem BioAssay, this text covers z-score and composite z-score for nine compounds.

Assay [1] can be described thus: optical density shifts of acrAB sulA E. coli – strain DRC41, OD650, 48 h, E. coli filamentation inducer project, primary screen (AID 1152).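 Further: E. coli MC1000 strain DRC41 lacking acrAB efflux pump and sulA.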 Conditions: higher = more signal, called active from +8 up or from −8 down.
Assay [2] in a line: probe aLefty1 binding on compound microarray – biochemical, small-molecule microarray, 635/667 nm fluorescence, primary screen (AID 1153).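 Further: score merges spot fluorescence with signal-to-noise ratio from the scanned slide images.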 The conditions noted are these: higher = more signal.
Assay [3] is described as follows: plasmodial surface anion channel blockers, osmotic lysis – cell-based, P. falciparum Indochina, OD700, 1 h, primary screen (AID 1154). Conditions: P. falciparum Indochina infected RBC osmotic lysis, higher = more signal, called active from +8 up or from −8 down.
The nature of assay [4]: plasmodial surface anion channel blockers, osmotic lysis – cell-based, P. falciparum Indochina, OD700, 2 h, primary screen (AID 1155).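 Further: lysis reports solute entry through the parasite surface anion channel PSAC.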 The conditions noted are these: P. falciparum Indochina infected erythrocytes, higher = more signal, called active from +8 up or from −8 down.
Assay [5] is described as follows: changes in parasitized red cell lysis, either direction – P. falciparum Indochina, OD700, 3 h, PSAC antagonist project, primary screen (AID 1156). The conditions noted are these: P. falciparum-infected erythrocytes, osmotic lysis, higher = more signal, called active from +8 up or from −8 down.
Assay [6] can be described thus: plasmodial surface anion channel blockers, osmotic lysis – cell-based, P. falciparum Indochina, OD700, 18 h, primary screen (AID 1157). Conditions: P. falciparum Indochina infected erythrocytes, osmotic lysis OD700, 18 h; higher = more signal, called active from +8 up or from −8 down.
Assay [7] can be described thus: S6 kinase pathway phospho-S6 level changes – cell-based, A549, cytoblot, luminescence, serum-stimulated, primary screen (AID 1158).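 Further: serum-stimulated A549 lung adenocarcinoma cells; signal is phosphorylated S6 detected by cytoblot immunostaining with HRP secondary.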 The conditions noted are these: 5 h, higher = more signal.
Assay [8] addresses NADPH oxidase 2 (Homo sapiens) (UniProt P04839). In words: compounds shifting NOX2 Amplex Red fluorescence – cell-based, HEK293-NOX2, PMA-stimulated, NOX inhibitor project, primary screen (AID 1159). Further: test concentration not given here. The conditions noted are these: 45 min, higher = more signal, called active from +8 up or from −8 down.
Assay [9] has as its target NADPH oxidase 4 (Homo sapiens) (UniProt Q9NPH5). In words: compounds shifting NOX4 Amplex Red fluorescence – cell-based, HEK293-NOX4, tetracycline-induced, NOX inhibitor project, primary screen (AID 1160). The conditions noted are these: HEK293-NOX4, Amplex Red H2O2 fluorescence, 45 min; higher = more signal, called active from +8 up or from −8 down.
Assay [10] has as its target NADPH oxidase 5 (Homo sapiens) (UniProt Q96PH1). In words: compounds shifting NOX5 Amplex Red fluorescence – cell-based, HEK293-NOX5, NOX inhibitor project, primary screen (AID 1161). The conditions noted are these: HEK293-NOX5, ionomycin, 45 min, higher = more signal.
Assay [11] is described as follows: compound effects on lung adenocarcinoma cell viability – A549, calcein-AM fluorescence, 48 h, basal, profiling panel (AID 1162). Further: test concentration not given here. The conditions noted are these: higher = more signal.
Assay [12] can be described thus: compound effects on differentiated 3T3-L1 adipocyte viability – cell-based, 3T3-L1 adipocytes, calcein-AM fluorescence, 48 h, basal, profiling panel (AID 1163). Further: test concentration not given here. The conditions noted are these: 3T3-L1 adipocytes viability, higher = more signal.
Assay [13] in a line: compound effects on hepatocellular carcinoma cell viability – HepG2, calcein-AM fluorescence, 48 h, basal, profiling panel (AID 1164). Further: test concentration not given here. The conditions noted are these: higher = more signal.
Assay [14] in a line: compound effects on multiple myeloma cell viability – MM1S, calcein-AM fluorescence, 48 h, basal, profiling panel (AID 1165). Further: test concentration not given here. The conditions noted are these: higher = more signal.
The nature of assay [15]: calcein-AM signal in unstimulated myeloma cells – cell-based, calcein-AM fluorescence, 48 h, PK04 Diversity Set, profiling panel (AID 1166).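 Further: cells grown under basal conditions without added stimulus; test concentration not given here.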 The conditions noted are these: RPMI8226 myeloma viability, higher = more signal.
Assay [16] is described as follows: JC-1 mitochondrial signal, unstimulated HepG2 cells – cell-based, JC-1 fluorescence, 24 h, 100 nL compound, profiling panel (AID 1167). Further: test concentration not given here. The conditions noted are these: HepG2 mitochondrial potential, higher = more signal.
The nature of assay [17]: JC-1 mitochondrial signal, unstimulated adipocytes – cell-based, JC-1 fluorescence, 3T3-L1 adipocytes, 24 h, 100 nL compound, profiling panel (AID 1168). Further: test concentration not given here. The conditions noted are these: JC-1 mitochondrial fluorescence, higher = more signal, called active from +8 up or from −8 down.
Assay [18] can be described thus: JC-1 mitochondrial signal, unstimulated myeloma cells – cell-based, JC-1 fluorescence, RPMI8226, 24 h, 100 nL compound, profiling panel (AID 1169). Further: test concentration not given here. Conditions: JC-1 mitochondrial potential fluorescence, higher = more signal.
A short description of assay [19]: JC-1 mitochondrial signal, unstimulated MM1S myeloma – cell-based, JC-1 fluorescence, 24 h, 100 nL compound, profiling panel (AID 1170). Further: test concentration not given here. Conditions: MM1S mitochondrial potential, higher = more signal.
The nature of assay [20]: resazurin metabolic signal in A549 cells – cell-based, resazurin fluorescence, 24 h, PK04 Diversity Set, profiling panel (AID 1171). Further: test concentration not given here. Conditions: A549 viability, higher = more signal, called active from +8 up or from −8 down.

Active and inactive are the calls of the source.

Chain of NADPH oxidase 5 (Homo sapiens) (Q96PH1 whole entry, looked up): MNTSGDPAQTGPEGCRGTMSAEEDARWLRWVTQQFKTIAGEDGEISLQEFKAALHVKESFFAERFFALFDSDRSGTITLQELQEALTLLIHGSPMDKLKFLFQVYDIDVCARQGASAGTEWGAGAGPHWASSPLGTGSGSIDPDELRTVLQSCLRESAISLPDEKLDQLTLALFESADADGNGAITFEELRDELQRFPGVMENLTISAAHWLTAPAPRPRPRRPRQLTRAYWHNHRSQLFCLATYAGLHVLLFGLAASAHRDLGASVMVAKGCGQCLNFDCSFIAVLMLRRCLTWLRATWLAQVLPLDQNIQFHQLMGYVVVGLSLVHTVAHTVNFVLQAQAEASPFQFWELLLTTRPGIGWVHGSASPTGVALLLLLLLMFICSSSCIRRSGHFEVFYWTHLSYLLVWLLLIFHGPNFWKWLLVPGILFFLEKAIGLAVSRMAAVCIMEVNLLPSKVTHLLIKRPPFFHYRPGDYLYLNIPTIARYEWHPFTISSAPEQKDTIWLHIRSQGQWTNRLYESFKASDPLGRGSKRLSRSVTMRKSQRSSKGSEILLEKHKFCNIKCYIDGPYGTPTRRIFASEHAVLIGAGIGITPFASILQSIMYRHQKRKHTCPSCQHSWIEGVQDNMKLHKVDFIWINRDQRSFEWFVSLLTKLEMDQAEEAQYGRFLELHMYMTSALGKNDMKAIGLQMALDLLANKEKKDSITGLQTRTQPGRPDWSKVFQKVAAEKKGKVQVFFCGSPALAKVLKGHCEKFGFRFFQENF
Chain of NADPH oxidase 4 (Homo sapiens) (Q9NPH5 whole entry, looked up): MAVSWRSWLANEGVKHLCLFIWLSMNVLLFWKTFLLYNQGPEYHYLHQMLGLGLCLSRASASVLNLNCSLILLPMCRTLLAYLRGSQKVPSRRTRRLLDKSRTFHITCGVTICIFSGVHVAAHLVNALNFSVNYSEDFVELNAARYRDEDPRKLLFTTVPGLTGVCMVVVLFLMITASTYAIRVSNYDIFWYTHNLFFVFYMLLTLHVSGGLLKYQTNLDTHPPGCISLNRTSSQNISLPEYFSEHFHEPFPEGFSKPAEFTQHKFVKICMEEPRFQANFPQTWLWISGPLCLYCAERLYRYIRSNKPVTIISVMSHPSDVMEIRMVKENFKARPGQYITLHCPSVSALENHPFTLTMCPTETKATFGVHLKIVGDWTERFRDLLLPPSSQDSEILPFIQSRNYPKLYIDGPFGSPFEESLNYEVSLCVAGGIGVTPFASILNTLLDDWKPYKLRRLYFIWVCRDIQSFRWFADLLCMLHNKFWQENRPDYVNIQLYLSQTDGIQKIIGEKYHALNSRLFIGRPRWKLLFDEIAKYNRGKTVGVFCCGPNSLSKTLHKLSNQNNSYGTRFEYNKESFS
Chain of NADPH oxidase 2 (Homo sapiens) (P04839 whole entry, looked up): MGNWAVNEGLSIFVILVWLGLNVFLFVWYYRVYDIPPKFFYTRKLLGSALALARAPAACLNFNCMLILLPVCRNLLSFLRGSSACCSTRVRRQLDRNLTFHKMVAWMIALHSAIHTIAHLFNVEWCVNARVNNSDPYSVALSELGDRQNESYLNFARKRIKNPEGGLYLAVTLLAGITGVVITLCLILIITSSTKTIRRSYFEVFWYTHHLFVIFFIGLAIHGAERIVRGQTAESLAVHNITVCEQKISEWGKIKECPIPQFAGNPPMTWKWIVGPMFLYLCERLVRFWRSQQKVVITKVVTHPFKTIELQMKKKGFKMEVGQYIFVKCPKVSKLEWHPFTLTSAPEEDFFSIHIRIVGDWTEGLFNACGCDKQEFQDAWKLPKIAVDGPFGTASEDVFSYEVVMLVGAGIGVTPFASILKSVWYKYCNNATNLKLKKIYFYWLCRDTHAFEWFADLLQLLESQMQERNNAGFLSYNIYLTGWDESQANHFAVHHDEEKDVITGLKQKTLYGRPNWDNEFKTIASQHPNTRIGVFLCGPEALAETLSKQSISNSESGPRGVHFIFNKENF

Turning to `O=C1[C@H]2[C@H]3[C@H](O)[C@H](O)CC(=NOC[C@@H](O)COCc4ccco4)[C@@H]3CC[C@H]2C(=O)N1C[C@@H]1CCCO1`, the z-score in [1] was 0.916 (inactive); in assay [3], 2.05 (inactive); in [4], 0.544 (inactive); in assay [5], -0.0602 (inactive); in assay [6] it was 0.329 (inactive); in assay [7], -0.605. In addition, the z-score in [8] is 0.222 (inactive); in assay [9] it was 0.374 (inactive); in assay [10], 0.382; in [11], 0.863; in assay [12], -1.2; in assay [13], -0.128. Further, the z-score in assay [14] was 0.524; in [15], -0.295; in [16], 0.607; in assay [17], 1.25 (inactive); in [18], -0.32; in assay [19], -0.796. Also, the z-score in assay [20] is 0.0753 (inactive). In [2], this compound showed a composite z-score of -0.0061.
On to `CO[C@H]1COC(=O)CC=C[C@@H](C)[C@H](NS(=O)(=O)c2ccc(C)cc2)COC(=O)CCC[C@@H]1C`, for which the z-score was -0.643 (inactive) in [1]; -0.669 (inactive) in assay [3]; -1.56 (inactive) in [4]; -0.883 (inactive) in assay [5]; -1.62 (inactive) in [6]; -0.56 in [7]. For the same compound, the z-score in assay [8] is -0.255 (inactive); in assay [9], 0.987 (inactive); in [10], 0.428; in assay [11], 0.379; in assay [12], 1.15; in [13], -0.179. Moreover, the z-score is 0.339 in [14]; 0.229 in [15]; -0.3 in [16]; -0.134 (inactive) in [17]; 0.112 in assay [18]; -0.58 in [19]. The z-score in [20] is 0.478 (inactive). Also, the composite z-score in assay [2] is -0.062.
With `CCOC(=O)[C@H](Cc1ccccc1)NC(=O)CCC1CC(OC(=O)NCc2cccc3ccccc23)CC2(CCCC(COC(=O)NCc3ccccc3)O2)O1` (stereo not given in full), the z-score in assay [1] was -1.32 (inactive); in assay [3] it was 4.71 (inactive); in assay [4] it was 0.55 (inactive); in assay [5], -0.562 (inactive); in assay [6] it was -0.2 (inactive); in assay [7] it was 3.91. Further, the z-score is -1.59 (inactive) in assay [8]; -1.2 (inactive) in [9]; -1.7 in [10]; 0.143 in [11]; 0.919 in assay [12]; -1.03 in assay [13]. The z-score is 0.418 in assay [14]; -0.653 in [15]; 1.12 in assay [16]; -0.39 (inactive) in assay [17]; -0.839 in assay [18]; -1.18 in assay [19]. In addition, the z-score in assay [20] was 0.682 (inactive). This compound returned a composite z-score in [2] of 0.0935.
Regarding `CCOC(=O)[C@H](CC(C)C)NC(=O)CCC1CC(OC(=O)NCc2cccc3ccccc23)CC2(CCCC(COC(=O)NCC3CCCCC3)O2)O1` (stereo not given in full), the z-score in assay [1] was -0.398 (inactive); in [3], 0.864 (inactive); in assay [4], -1.04 (inactive); in [5], 0.552 (inactive); in assay [6] it was -1.35 (inactive); in assay [7], 1.64. Moreover, the z-score in [8] is -2.61 (inactive); in [9] it was -1.93 (inactive); in assay [10], -2.79; in [11] it was -0.15; in [12], 1.09; in assay [13], -0.993. Moreover, the z-score in assay [14] was -2.66; in [15], -1.28; in assay [16], 0.895; in assay [17], -0.0758 (inactive); in [18] it was 0.273; in assay [19], -0.929. Also, in [20], the z-score is 0.945 (inactive). In addition, the composite z-score in assay [2] is 0.183.
As for `O=C(NN=C1C[C@@H](O)[C@@H](O)[C@@H]2[C@@H]3C(=O)N(Cc4ccccc4)C(=O)[C@@H]3CC[C@@H]12)OCc1ccccc1`, the z-score in assay [1] is 0.151 (inactive); in assay [3], 1.91 (inactive); in assay [4] it was 0.801 (inactive); in assay [5] it was 0.458 (inactive); in assay [6], 0.526 (inactive); in assay [7] it was 0.0339. The z-score was -1.23 (inactive) in assay [8]; 0.0701 (inactive) in assay [9]; 0.224 in assay [10]; 0.272 in assay [11]; -0.201 in assay [12]; -0.258 in [13]. Moreover, the z-score in [14] was 0.372; in assay [15], 0.582; in assay [16], 1.23; in assay [17] it was 0.806 (inactive); in [18] it was -0.37; in assay [19], -1.53. The z-score in [20] was -0.534 (inactive). The composite z-score in assay [2] was 0.0837.
Turning to `COc1ccc(O[C@H]2C=C[C@@H](c3ccccc3)O[C@@H]2CON=CC[C@@H]2C=C[C@H](OC(C)=O)[C@@H](COC(C)=O)O2)cc1`, the z-score is -0.259 (inactive) in [1]; 8.95 (active) in [3]; 1.95 (inactive) in assay [4]; 1.07 (inactive) in [5]; 0.662 (inactive) in assay [6]; -0.981 in [7]. The z-score is -0.279 (inactive) in assay [8]; -2.22 (inactive) in [9]; -1.01 in assay [10]; 0.0639 in [11]; -0.0129 in assay [12]; -0.555 in assay [13]. Besides, the z-score in assay [14] is 0.306; in assay [15], -1.17; in [16], -1.33; in assay [17], -0.112 (inactive); in assay [18], -0.0648; in [19], 0.491. Also, the z-score in assay [20] is -0.247 (inactive). The compound also registered a composite z-score in assay [2] of -0.0054.
On to `CCCCC#C[C@@H]1C=C[C@H](OC(C)=O)[C@@H](COC(C)=O)O1`, for which the z-score is -0.656 (inactive) in assay [1]; 0.604 (inactive) in assay [3]; 0.364 (inactive) in assay [4]; -0.89 (inactive) in assay [5]; -0.0473 (inactive) in [6]; -0.268 in assay [7]. Also, the z-score in assay [8] is -2.78 (inactive); in assay [9], 1.05 (inactive); in assay [10], 2.02; in assay [11], -0.0464; in [12], -0.515; in assay [13], -1.14. The z-score is -3.37 in assay [14]; -3.02 in assay [15]; -1.24 in assay [16]; 0.378 (inactive) in assay [17]; -0.746 in assay [18]; -2.22 in assay [19]. Also, the z-score in assay [20] is 0.451 (inactive). The same compound returned a composite z-score in assay [2] of -0.0111.
Regarding `COC(=O)CC=C[C@@H](C)[C@@H](C=NO[C@@H](C)c1cc(-c2c(C)cc(C)cc2C)no1)NS(=O)(=O)c1ccc(C)cc1`, the z-score in assay [1] is -0.466 (inactive); in assay [3], 1.34 (inactive); in [4], -0.745 (inactive); in [5], 0.971 (inactive); in assay [6], -1.89 (inactive); in assay [7], 1.13. The z-score in [8] was -0.868 (inactive); in [9], -0.115 (inactive); in assay [10] it was -1.47; in assay [11], -0.985; in assay [12], 0.885; in assay [13], -0.145. For the same compound, the z-score is 0.236 in [14]; -1.75 in assay [15]; -0.189 in assay [16]; -1.08 (inactive) in assay [17]; 0.634 in assay [18]; -0.147 in assay [19]. For the same compound, the z-score in assay [20] is 0.298 (inactive). In assay [2], this compound registered a composite z-score of 0.0437.
In the case of `O=C1CCCC=C1C(CCc1ccccc1)OC(=O)c1ccc(Br)cc1` (stereo not given), the z-score in [1] was -0.303 (inactive); in assay [3] it was 10.6 (active); in assay [4] it was 0.748 (inactive); in assay [5] it was -0.295 (inactive); in assay [6] it was -0.364 (inactive); in assay [7], 0.307. For the same compound, the z-score in assay [8] was 1.36 (inactive); in [9] it was 0.397 (inactive); in assay [10] it was -1.5; in assay [11], -0.281; in [12] it was 0.893; in [13] it was -0.318. Further, the z-score in [14] was -3.42; in assay [15], -2.69; in assay [16], -0.158; in assay [17], -1.15 (inactive); in [18], -0.619; in assay [19], -0.127. Moreover, the z-score in [20] is -0.251 (inactive). In addition, in [2], the composite z-score was determined as 0.16.
